This is a sample that favours compounds with a hit; in the whole collection about 3.1% have one here.
Rtt109 Vps75 = inhibitors of Candida albicans Rtt109/Vps75 histone acetyltransferase | purified Rtt109/Vps75, ThioGlo CoA-SH fluorescence, 4 h | inhibition, % at 34.9 µM | 0.16% of 330,000 active;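 active = inhibition of at least 50% in every replicate; inconclusive = best replicate reaches 50% inhibition but some replicates fall short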
Target sequence (Q5AAJ8 whole entry, looked up): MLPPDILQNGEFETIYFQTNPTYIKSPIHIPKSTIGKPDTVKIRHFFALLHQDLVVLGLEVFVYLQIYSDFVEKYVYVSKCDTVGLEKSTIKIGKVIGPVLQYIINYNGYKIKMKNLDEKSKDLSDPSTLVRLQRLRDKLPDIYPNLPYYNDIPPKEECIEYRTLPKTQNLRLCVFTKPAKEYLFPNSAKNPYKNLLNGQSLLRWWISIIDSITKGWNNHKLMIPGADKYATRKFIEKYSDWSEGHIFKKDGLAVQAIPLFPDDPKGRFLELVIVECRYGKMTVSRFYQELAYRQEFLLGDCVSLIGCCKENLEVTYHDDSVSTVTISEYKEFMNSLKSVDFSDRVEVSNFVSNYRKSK
C2C12 statin = suppression of simvastatin myotoxicity. C2C12 myotubes + simvastatin, ATP luminescence, 48 h; scaled: DMSO 0, geranylgeraniol control 100. rescue of ATP level, % at 7.49 µM. 0.78% of 330,000 active;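 active = mean ATP rescue above about 67%, or every replicate alone reaching that limit, limit read from the data, passing the limit was not always enough; inconclusive = no clear call, values can overlap the other calls; inactive = mean under the limit and some replicate under it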;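 also: myotubes were challenged with 10 µM simvastatin during compound exposure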
esBAF inh = inhibitors of esBAF chromatin remodeling in mouse ES cells; Bmi1-luciferase knock-in reporter, 24 h; 100% = twice the neutral-well signal; reporter increase, % at 12.5 µM; 2% of 350,000 active; AID 602393; in the data active = activation above about 40%; inconclusive = no clear call, values can overlap the other calls;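 also: 0% = median of the plate's neutral control wells and 100% = double that signal; a rise in the Bmi1 reporter signal indicates esBAF inhibition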
MITF act = increases MITF-driven TRPM1 promoter luciferase signal | SK-MEL-5 TRPM1-promoter luciferase, 24 h; % of positive control, neutral wells = 0 | 0.75% of 300,000 active | activation, % at 12.5 µM | AID 588334;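 active = mean activation of at least 80% with every replicate also reaching 80%; inconclusive = mean reaches 80% but some replicate falls short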;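 also: 0% = neutral control wells and 100% = parthenolide positive control wells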
Wnt bcat act = activates Wnt/beta-catenin signaling in a reporter cell assay; activator, plate reader; activation, % at 9.35 µM; 1.2% of 300,000 active; in the data active = activation above about 30%, passing the limit was not always enough; inconclusive = no clear call, values can overlap the other calls;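 also: 0% = neutral control wells and 100% = positive control wells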
* hit, by the source's call; ? = inconclusive; nt = no result shown.

SMILES	Rtt109 Vps75	C2C12 statin	esBAF inh	MITF act	Wnt bcat act
CCSc1ccc(/C(N)=N/OC(=O)c2cccs2)cn1	-2	-7	57*	108*	29
Cc1noc(C)c1S(=O)(=O)N(C)C[C@@H]1OCCCC[C@@H](C)Oc2ccc(NC(=O)Nc3ccc(C(F)(F)F)cc3)cc2C(=O)N([C@H](C)CO)C[C@H]1C	nt	nt	8	nt	nt
CC(C)c1ccc(NC(=O)c2cc(Br)ccc2Br)cc1	-6	-6	72*	29	-1
COc1cccc(NC(=O)Nc2nccc(C)n2)c1	-2	nt	nt	-5	7
COc1cccc(C(=O)Nc2cccc(OC(C)=O)c2)c1	8	-4	23	50	20
O=C(C[C@@H]1CC[C@@H](NC(=O)c2ccccn2)[C@@H](CO)O1)NCc1cc(F)cc(F)c1	nt	-1	0	nt	nt
COC(=O)C[C@@H]1CC[C@H]2[C@@H](COc3ccc(NC(=O)c4cccc(Cl)c4)cc3C(=O)N2C)O1	nt	-19	4	nt	nt
Cc1nc(-c2ccc(NC(=O)Cc3ccccc3)cc2)cs1	2	-53	49*	65	4
COc1ccc(Br)cc1CN(C)C(C)C(=O)Nc1cccc(C(C)=O)c1 (stereo not given)	53*	nt	nt	-5	-4
CCC(=O)Nc1ccc2c(c1)C(=O)c1ccccc1C2=O	-4	-23	?	12	nt
Oc1ccc2ccccc2c1C=Nc1ccc(Cl)cn1	nt	nt	nt	-3	46*
C[C@@H]1CN([C@@H](C)CO)C(=O)c2cccc(NC(=O)C3CC3)c2O[C@H]1CN(C)CC1CCCCC1	nt	-15	-5	nt	nt
CCCCn1c(CCc2ccccc2)nc2cc3[nH]c(=O)c(C(C)C)nc3cc21	-18	119*	0	-6	-9
COc1ccc(Cl)cc1C(=O)Nc1cccnc1	-5	10	0	nt	0
C=C(CCC(=O)c1ccccc1)C(=O)c1ccccc1	-17	nt	nt	-5	60*
CCOC(=O)C1=C(C)N=C2SC(C)C(=O)N2C1c1ccccc1 (stereo not given)	-2	13	-1	-6	0
Cc1ccc(NC(=S)Nc2cc(C)on2)cc1	nt	1	14	nt	49*
OC1=C(O)c2nc3cc(F)ccc3nc21	-4	1	-5	nt	3
Cc1cccc(S(=O)(=O)N2C[C@@H](O)COC[C@@H]3O[C@H](CC(=O)NCc4ccc5c(c4)OCO5)CC[C@H]32)c1	nt	-11	-1	nt	nt
CCNC(=O)C[C@H]1C=C[C@H](NS(=O)(=O)c2ccc(C)cc2)[C@@H](CO)O1	nt	3	4	nt	nt
O=c1[nH]c(SCc2nc3c(cnn3-c3ccccc3)c(=O)[nH]2)nc2ccccc12	-6	-2	44*	20	-2
COc1ccc(C(=O)Nc2ccc(Cl)cn2)cc1Cl	-2	-7	69*	?	?
O=C(Oc1ccc2c(c1)C(=O)c1ccccc1CO2)c1ccccc1	-3	107*	16	14	11
C[C@@H]1CCCCO[C@@H](CN(C)CC2CCCCC2)[C@@H](C)CN([C@@H](C)CO)C(=O)c2cc(NC(=O)NC3CCCCC3)ccc2O1	nt	-8	0	nt	nt
COc1cccc(C(=O)Nc2ccc(NC(=O)C3CC3)cn2)c1	1	nt	nt	102*	24
SMILES	Rtt109 Vps75	C2C12 statin	esBAF inh	MITF act	Wnt bcat act
COc1ccccc1C1=NOC(COC(=O)c2ccc([N+](=O)[O-])cc2)C1 (stereo not given)	nt	nt	nt	nt	41*
CC=Cc1ccc2n(c1=O)C[C@@H]1[C@@H](CO)[C@H](C(=O)NCC3CCCCC3)N(C(=O)CC)[C@H]21 (mixture of isomers)	nt	2	-2	nt	nt
Cc1ccc(C(=O)Nc2ccc3c(c2)ncn3C)cc1	-2	-8	12	63	38*
COc1ccccc1CCCNC(=O)C1CCC(=O)N(Cc2ccccc2F)C1 (stereo not given)	1	0	46*	?	12
CCc1ccc(N(C(=O)c2ccco2)C(C(=O)NC2CCCC2)c2cccnc2)cc1 (stereo not given)	4	3	12	-6	3
CCNC(=O)CSc1nnc(CN2CCCCCC2=O)n1-c1ccccn1	-3	nt	nt	15	-1
CCC(=O)Nc1ccc2c(c1)OC[C@H](C)N(C(=O)CC)C[C@@H](C)[C@H](OC)CN(C)C2=O	nt	7	-5	nt	nt
Cn1cnnc1SCC(=O)Nc1ccc2nc(SCc3ccccc3F)sc2c1	5	13	64*	106*	25
COC(=O)C1(C(=O)OC)NOC2C(=O)N(c3ccc(Cl)cc3Cl)C(=O)C21 (stereo not given)	1	134*	0	7	-2
